Results filed as inconclusive are left out. Entries that show only a call come without a potency. Activity calls are given as the source filed them. The call rests on the fitted dose curve; in most records, active means well fitted curve in the direction sought with a large enough effect; inconclusive means small, poorly fitted or top-dose-only effect, or another doubt; inactive means no such curve, though single readings can be large; an effect the other way counts as inactive or inconclusive.
Key:
[1] = system: Zika virus NS2B-NS3 protease; experiment: Primary screen GU AMC qHTS for Zika virus inhibitors (AID 1347154); conditions: Zika NS2B-NS3 unlinked protease, AMC fluorogenic substrate; series mostly up to 54.1 µM; further: nearly all actives have a fitted effect of over 70% in size
Summary of the method: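 Unlinked Zika NS2B hydrophilic domain–NS3 protease complex at 25 nM in 10 mM Tris-HCl pH 8.0, 0.01% Tween 20, with an AMC peptide substrate. Fluorescence change (340/450 nm) over 15 min at room temperature, normalized to controls, fitted to 4-parameter Hill.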

[2] = system: Zika virus NS2B-NS3 protease (linked construct); experiment: Primary screen NINDS Rhodamine qHTS for Zika virus inhibitors (AID 1347160); conditions: purified NS2B-NS3 protease, Rhodamine110 substrate fluorescence; series mostly up to 57.1 µM; further: nearly all actives have a fitted effect of over 55% in size
Summary of the method: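 Rhodamine110-peptide cleavage (1.5 µM substrate) by 25 nM linked NS2B-NS3 enzyme at pH 8.0 (Tris, Tween 20), after 15 min RT preincubation with compounds; 15-min fluorescence change normalized to controls and Hill-fitted.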

[3] = Confirmatory screen GU Rhodamine qHTS for Zika virus inhibitors qHTS (AID 1347157); conditions: purified enzyme assay, Rhodamine110 substrate fluorescence, 15 min; series mostly up to 22 µM; further: nearly all actives have a fitted effect of over 70% in size; further: potency means the concentration at half of the fitted maximal effect
Summary of the method: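 Compounds, tested up to 114 microM, were incubated for 15 minutes with 25 nM unlinked NS2B-NS3 protease at pH 8.0. Cleavage of 1.5 microM Rhodamine110 substrate was then followed by fluorescence for 15 minutes.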

[4] = Confirmatory screen NINDS Rhodamine qHTS for Zika virus inhibitors (AID 1347161); conditions: purified enzyme assay, Rhodamine110 substrate fluorescence, 15 min; series mostly up to 22.2 µM; further: nearly all actives have a fitted effect of over 60% in size; further: potency means the concentration at half of the fitted maximal effect
Summary of the method: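 Aprotinin served as in-plate control. Conditions: 25 nM linked NS2B-NS3, pH 8.0 Tris buffer, titrated compounds, 15 min preincubation and 15 min reaction with 1.5 microM Rhod110 substrate at room temperature.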

[5] = system: Zika virus NS2B-NS3 protease (unlinked complex); experiment: Primary screen GU Rhodamine qHTS for Zika virus inhibitors: Unlinked NS2B-NS3 protease assay (AID 1347159); conditions: Recombinant ZIKV NS2B-NS3 protease, Rhodamine110 substrate fluorescence; series mostly up to 107 µM; further: nearly all actives have a fitted effect of over 60% in size; further: potency means the concentration at half of the fitted maximal effect
Summary of the method: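 Percent inhibition came from the 15-min rise in Rhodamine110 fluorescence (1.5 microM substrate, ~15% conversion), normalized to no-inhibitor and no-enzyme wells and Hill-fitted. Unlinked protease, 25 nM, pH 8.0 Tris buffer; compounds up to 114 microM, 15-min preincubation.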

[6] = system: Zika virus NS2B-NS3 protease (linked); experiment: 384 well plate NINDS AMC confirmatory qHTS for Zika virus inhibitors (AID 1347163); conditions: Recombinant NS2B-NS3 protease, Ac-VKTGKR-AMC fluorescence; series mostly up to 100 µM; further: potency means the concentration at half of the fitted maximal effect; nearly all actives have a fitted effect of over 50% in size
Summary of the method: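 Enzyme (5, 30 or 60 nM final) first met test compounds for ~15 min. The AMC-tagged peptide Ac-VKTGKR-AMC followed at 30 microM. Fluorescence was then recorded at 25 min and scaled against no-enzyme and no-inhibitor wells.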

[7] = system: Zika virus NS2B-NS3 protease (linked construct); experiment: 384 well plate NINDS Rhodamine confirmatory qHTS for Zika virus inhibitors (AID 1347164); conditions: rhodamine-110 peptide substrate fluorescence; further: potency means the concentration at half of the fitted maximal effect; nearly all actives have a fitted effect of over 65% in size
Summary of the method: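 Cleavage of Ac-LKRR-Rhodamine 110 (10 microM final) by linked protease (final 5, 30 or 60 nM) was followed as fluorescence at 485/538 nm after 25 min, room temperature, dark. Compounds preincubated ~15 min.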

SMILES: CC(C)N(CCC(=O)c1ccc2ccccc2c1)Cc1ccccc1
- Potency [1]: inactive
- outcome [2]: inactive

SMILES: CC1CC(=O)NN=C1c1ccc(NCC(C)(C)NCC(O)COc2cc(Cl)ccc2C#N)cc1 (configuration not stated)
- Potency [1]: inactive
- outcome [2]: inactive

SMILES: O=C(COCCOCCOCC(=O)Nc1c(I)cc(I)c(C(=O)O)c1I)Nc1c(I)cc(I)c(C(=O)O)c1I
- Potency [3]: inactive
- Potency [4]: inactive

SMILES: O=C1NC(=O)/C(=C/c2ccc3c(c2)OC(F)(F)O3)S1
- Potency [3]: 12.4 µM (active)
- Potency [5]: 12.6 µM (active)
- Potency [4]: 7.84 µM (active)
- Potency [6]: 7.94 µM (active)
- Potency [7]: 5.01 µM (active)

SMILES: CO[C@]1(NC(=O)CSC(F)F)C(=O)N2C(C(=O)O)=C(CSc3nnnn3CCO)CO[C@H]21
- Potency [1]: inactive
- Potency [5]: inactive
- outcome [2]: inactive

SMILES: O=[N+]([O-])c1nccn1CO[C@@H](CO)[C@H](O)CO
- Potency [1]: inactive
- Potency [5]: inactive
- outcome [2]: inactive

SMILES: CN(CC1(C)CCCO1)S(=O)(=O)c1ccc(Cl)c(S(N)(=O)=O)c1 (configuration not stated)
- Potency [1]: inactive
- outcome [2]: inactive

SMILES: CC(C(O)c1ccccc1)N(C)CCOC(c1ccccc1)c1ccccc1 (configuration not stated)
- Potency [1]: inactive
- outcome [2]: inactive

SMILES: O=[N+]([O-])c1ccc(-c2nc(-c3ccc(F)cc3)c(-c3ccncc3)[nH]2)cc1
- Potency [5]: 79.4 µM (active)
- outcome [2]: inactive

SMILES: C=CCOc1cc(Cl)ccc1C(=O)NCCN(CC)CC
- Potency [1]: inactive
- Potency [5]: inactive
- outcome [2]: inactive

SMILES: OC1(c2ccc(Cl)c(C(F)(F)F)c2)CCN(CCCC(c2ccc(F)cc2)c2ccc(F)cc2)CC1
- Potency [5]: inactive
- outcome [2]: inactive

SMILES: Clc1ccc2c(c1)N=C(N1CCNCC1)c1ccccc1N2
- Potency [1]: inactive
- Potency [5]: inactive
- outcome [2]: inactive

SMILES: O=C1NC(c2cccc([N+](=O)[O-])c2)=CCN1c1ccccc1O
- Potency [1]: inactive
- Potency [5]: inactive
- outcome [2]: inactive

SMILES: O=C(NN1CCCC1)NS(=O)(=O)c1ccc(Cl)cc1
- Potency [1]: inactive
- outcome [2]: inactive

SMILES: CC(=O)O[C@@H]1C(=O)O[C@@H]2[C@H]1OC(=O)[C@@H]2OC(C)=O
- Potency [1]: inactive
- Potency [5]: inactive
- outcome [2]: inactive

SMILES: O=C(CCCCCCCCC#CI)Oc1ccccc1
- Potency [1]: inactive
- Potency [5]: inactive
- outcome [2]: inactive

SMILES: C[N+]1(CC2COC(c3ccccc3)(c3ccccc3)O2)CCCCC1 (configuration not stated)
- Potency [1]: inactive
- outcome [2]: inactive [at 33.1 µM]

SMILES: O=C1OC2(c3ccccc31)c1cc(I)c(O)c(I)c1Oc1c2cc(I)c(O)c1I
- Potency [4]: 17.8 µM (active)

SMILES: COc1cc(NS(=O)(=O)c2ccc(N)cc2)nc(C)n1
- Potency [1]: inactive
- outcome [2]: inactive
